Experimental data as given in ChEMBL document CHEMBL1157539, “Thousands of chemical starting points for antimalarial lead identification” (Nature, 2010).

Experiments:
Format in all cases: functional
[1] = test system: Plasmodium falciparum; assay: GSK_TCMDC: Inhibition of Plasmodium falciparum 3D7 in whole red blood cells, using parasite LDH activity as an index of growth. Test compounds present at 2uM
[2] = test system: Plasmodium falciparum; assay: GSK_TCMDC: Inhibition of Plasmodium falciparum Dd2 in whole red blood cells, using parasite LDH activity as an index of growth. Test compounds present at 2uM
[3] = test system: HepG2; assay: GSK_TCMDC: Percent inhibition of human HepG2 cell line. Test compounds present at 10uM.

Row | SMILES | Inhibition [1] | Inhibition [2] | Inhibition [3]
1 | N#Cc1cccc(NC(=O)Nc2ccc(CC(=O)N3CCc4cc(Cl)c(N5CCN(C/C=C/c6ccccc6)CC5)cc43)cc2)c1 | 91% | 61% | 0%
2 | Cc1cc2[nH]c(-c3ccc(C(=O)NCCCN4CCN(c5cccc(Cl)c5)CC4)cc3)nc2cc1Cl | 98% | 73% | 1%
3 | CC(C)c1ccc(N2CCN(CCCCNC(=O)c3ccc(NC(=O)c4cc(Cl)cc(Cl)c4)cc3)CC2)cc1 | 100% | 86% | 12%
4 | c1ccc2[nH]c(-c3ccc(-c4ccc(CN5CCN(c6ccncc6)CC5)cc4)s3)nc2c1 | 100% | 100% | 25%
5 | O=C(CCn1cncn1)N1CCCC(c2[nH]c3ccccc3c2-c2ccncc2)C1 (stereo not drawn) | 97% | 79% | 1%
6 | CC(C)NCc1ccc(-c2ccc(CN3CCCC(c4ccccc4)C3)cc2)c(C(=O)NC2Cc3ccccc3C2)c1.O=C(O)C(F)(F)F (stereo not drawn) | 96% | 64% | 41%
7 | O=C(/C=C/c1ccc(Cl)c(Cl)c1)NCCCCCN1CCC(NC(=O)NCCc2ccccc2)CC1 | 100% | 7% | 23%
8 | Cc1cc2nc(-c3cc(-c4cccc(NS(C)(=O)=O)c4)cnc3N)[nH]c2cc1C | 100% | 32% | 43%
9 | COc1cccc(C2CCN(CCN3CCC(NC(=O)c4ccc(-c5ccc(C(F)(F)F)cc5)cc4)CC3)CC2)c1 | 99% | 99% | 46%
10 | Cc1nc(C)c(-c2ccc(C(=O)c3ccccc3)cc2)c(O)c1Br | 95% | 96% | 0%
11 | Cc1cc(N[C@@H](Cc2ccccc2)C(=O)NCCOc2ccccc2)nc(NCC2CCCCC2)n1.O=C(O)C(F)(F)F | 100% | 75% | 30%
12 | CCC(C)NS(=O)(=O)c1ccc2nc(Nc3ccc(C)cc3)n([C@H](C)C(C)(C)C)c2c1 (stereo partly drawn) | 98% | 98% | 2%
13 | Cl.O=C(Nc1ccc(C(=O)OCC2CCCN3CCCCC23)cc1)c1ccc(Cl)c(Cl)c1 (stereo not drawn) | 99% | 37% | 20%
14 | Cc1ccccc1C1CCN(C2CCC(NC(=O)/C=C/c3c[nH]c4ccccc34)CC2)CC1 (stereo not drawn) | 100% | 51% | 30%
15 | COc1cc2c(c(Cl)c1OC)CCN(Cc1ccccc1)CC2c1ccc(C(N)=O)cc1 (stereo not drawn) | 97% | 60% | 7%
16 | Cc1ccc(NC(=S)NC2CCN(CCCCCNC(=O)/C=C/c3ccc(Cl)c(Cl)c3)CC2)cc1Cl | 100% | 56% | 45%
17 | Br.CCOC(=O)c1c(CNc2ccncc2)n(C)c2cc(Br)c(OC(C)=O)cc12 | 96% | 93% | 0%
18 | COc1ccc(-c2nc3cccnc3n2CC(=O)Nc2cc(Cl)c(Cl)cc2Cl)c(OC)c1 | 100% | 17% | 99%
19 | CC(C)c1cc(C(=O)N[C@@H](Cc2ccccc2)[C@H](O)CNC2CCCCC2)cc(N2CCCC2=O)c1 | 100% | 98% | 0%
20 | CCCCc1cc(NCC)nc(Nc2ccc(F)cc2)n1 | 98% | 56% | 33%
21 | Cl.NC(=O)c1cnc2cc(-c3ccoc3)ccc2c1Nc1ccc(NC(=O)Nc2ccccc2Cl)cc1 | 100% | 76% | 39%

Row | SMILES | Inhibition [1] | Inhibition [2] | Inhibition [3]
22 | COc1ccc2c(OC)c(CNCCCCCCNCc3ccc4cc(OC)ccc4c3OC)ccc2c1.CS(=O)(=O)O | 98% | 49% | 100%
23 | Cc1cc(=NN=Cc2ccccn2)c2cc(F)ccc2[nH]1 | 100% | 96% | 9%
24 | CC(=O)Nc1ncc(C(=O)Nc2ccc(-c3cccc(-c4nc5cc(F)ccc5[nH]4)c3)cc2)s1 | 100% | 85% | 47%
25 | CCc1sc(-c2ccc(C(C)(C)C)cc2)nc1C(=O)NCCCN1CCCC1=O | 84% | 69% | 0%
26 | COc1cccc(NC(=O)c2cc(C(=O)Nc3cccc(OC)c3)cc([N+](=O)[O-])c2)c1 | 99% | 61% | 1%
27 | CCc1ccc(CN2CCC(CNC(=O)c3cc(-c4cccc(C(F)(F)F)c4)cs3)C2)cc1.O=C(O)C(F)(F)F (stereo not drawn) | 97% | 48% | 45%
28 | O=C(CCN(Cc1ccco1)c1nc(-c2ccc(F)cc2)nc2ccccc12)NC1CC1 | 94% | 54% | 0%
29 | CNCCNCc1cccc(-c2cccc(-c3nc4cc(F)ccc4[nH]3)c2)c1.O=C(O)C(F)(F)F | 98% | 15% | 20%
30 | Cc1cccc2nc(-c3ccc(-c4cccc(NC(=O)C(C)CN(C)C)c4)s3)[nH]c12 (stereo not drawn) | 92% | 69% | 12%
31 | Cc1ccc(C(=O)Nc2ccc(F)cc2)cc1-c1nc(NC2CC(C)(C)NC(C)(C)C2)nc2c1ccc(=O)n2-c1c(F)cccc1F | 89% | 96% | 16%
32 | Nc1ncc(-c2cn[nH]c2)cc1-c1nc2ccc(Cl)cc2[nH]1 | 100% | 100% | 46%
33 | C=Cc1ccc(-c2c(C)[nH]c(C)c(Br)c2=O)cc1 | 98% | 96% | 0%
34 | CC(CN(C)C)C(=O)Nc1cccc(-c2ccc(-c3nc4cc(C(F)(F)F)ccc4[nH]3)cc2)c1 (stereo not drawn) | 99% | 97% | 26%
35 | CCCNC[C@@H](O)[C@H](Cc1ccccc1)NC(=O)c1cc2c3c(c1)c(CC)cn3CCS(=O)(=O)N2C | 97% | 98% | 0%
36 | COc1ccc2ncc(F)c(CCN3CCC(NCc4cnc5c(c4)NC(=O)CS5)CC3)c2c1.Cl | 99% | 16% | 16%
37 | CCCCCCN1CCN(Cc2cccc(NC(=O)c3cccc(OCC)c3)c2)CC1.O=C(O)C(F)(F)F | 85% | 48% | 65%
38 | CC(C)COc1ccc(C(O)C(CN2CCCCC2)c2ccccc2)cc1 (stereo not drawn) | 93% | 89% | 11%
39 | CN(C)S(=O)(=O)c1ccc(C(=O)N(c2nc(-c3ccccc3)cs2)C2CCCCC2)cc1 | 98% | 46% | 7%
40 | COc1ccc2[nH]c(C)cc(=NN=Cc3ccc(F)cc3)c2c1 | 100% | 99% | 5%
41 | CC(C)c1ccc(NC(=O)c2ccc(C(=O)NC3CCN(Cc4ccccc4)CC3)cc2)cc1.O=C(O)C(F)(F)F | 88% | 7% | 30%
42 | Cc1ccoc1C(=O)Nc1cccc(-c2cccc(-c3nc4cc(C(F)(F)F)ccc4[nH]3)c2)c1 | 98% | 37% | 39%

Row | SMILES | Inhibition [1] | Inhibition [2] | Inhibition [3]
43 | Cc1c(-c2ccccc2)ccc2[nH]cc(CC#N)c12 | 95% | 85% | 2%
44 | Cc1cc(S(=O)(=O)N2CCCCC(c3ccc(C(F)(F)F)cc3)=N2)c(Cl)cc1Cl | 97% | 97% | 17%
45 | O=C(c1ccc2ccccc2n1)N1CCCc2cc(Br)ccc21 | 97% | 74% | 19%
46 | COc1ccc(Nc2nc(NC3CCN(C)CC3)cc(-c3ccc(OC)cc3)n2)cc1 | 100% | 51% | 62%
47 | COc1c(C2CCN(CCCCNC(=O)c3ccc(C)c(-c4ccc(C(F)(F)F)cc4)c3)CC2)ccc2c1CCCC2 | 86% | 79% | 76%
48 | COc1c(C2CCN(CCCCNC(=O)c3ccc(-c4ccc(Cl)cc4)c(OCCN(C)C)c3)CC2)ccc2c1CCCC2 | 100% | 86% | 100%
49 | O=C(Nc1ccc(OC2CCN(Cc3ccc(F)cc3)CC2)cc1)c1cccs1.O=C(O)C(F)(F)F | 84% | 52% | 6%
50 | CC(C)(C)c1ccc(C(=O)Nc2ccc3nc4c(c(N)c3c2)CCCC4)cc1.Cl | 100% | 99% | 21%
51 | Br.COc1ccccc1CCCON1C(=N)N=C(N)NC1(C)C | 95% | 92% | 68%
52 | Cc1ccc(NC(=O)NC2CCN(c3ccnc4ccccc34)CC2)cc1.O=C(O)C(F)(F)F | 97% | 52% | 21%
53 | CC(C)NCc1ccc(-c2cccc(NC(=O)c3ccc(C#N)cc3)c2)cc1.O=C(O)C(F)(F)F | 100% | 19% | 8%
54 | COc1cc2nc(N3CCC(c4ccccc4)CC3)nc(NCc3ccc(=O)[nH]c3)c2cc1OC | 100% | 58% | 12%
55 | COc1ccc(-c2cc(C(=O)N[C@@H](Cc3ccccc3)C(=O)NCCN3CCCCC3)ccc2O)cc1 | 96% | 0% | 0%
56 | COc1cccc(NC(=O)c2cc(Br)cc(N3CCN(c4ccncc4)CC3)c2)c1.O=C(O)C(F)(F)F | 100% | 79% | 30%
57 | Cc1[nH]c(C)c(-c2ccc(-c3ccccc3C(F)(F)F)nc2)c(=O)c1Br | 97% | 96% | 0%
58 | Cc1cccc2nc(-c3cccc(-c4ccc(NC(=O)Nc5ccc6c(c5)OCO6)cc4)c3)[nH]c12 | 100% | 86% | 80%
59 | CCCCN(CCCC)/C(=N/C(=N)NCc1ccc(Cl)c(Cl)c1)NCCCCCCN/C(=N\C(=N)NCc1ccc(Cl)c(Cl)c1)N(CCCC)CCCC | 100% | 96% | 9%
60 | Cl.c1ccc2c(c1)ncn2-c1ccnc(Nc2ccncc2)n1 | 89% | 80% | 0%
61 | COc1ccc2cc(C(=O)NC3CCC(CCN4CCc5cc(C#N)ccc5C4)CC3)[nH]c2c1.Cl (stereo not drawn) | 88% | 0% | 9%
